Several values for one entry are separate records, joined by “and”; a condition that tells them apart may be missing. Equal values may be shown once. Out of some 340,000 compounds screened, about 3,300 (0.97%) were called active. Not shown: some 9% with an inconclusive outcome. Calls follow the shape of the dose curve; as a rule, active = well fitted inhibition curve with a large enough effect; inconclusive = small, poorly fitted or top-dose-only effect, or effect the other way; inactive = flat fitted curve, though single readings scatter. The list shows a part of the results.
experiment: qHTS Assay for Modulators of miRNAs and/or Inhibitors of miR-21; conditions: HeLa miR-21-FLuc reporter, luciferase luminescence, 48 h; actives lower the signal; also: nearly all actives have a fitted effect of over 55% in size
Method in brief: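 HeLa cells stably expressing CMV-driven firefly luciferase with a downstream miR-21 binding sequence, endogenously expressing miR-21, were treated with titrations (up to about 40uM final) for 48 hours at 37 degree Celsius. Luciferase luminescence was read after lysis.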
Potency is read from the fitted curve at half-maximal effect.

Potency, active:
COc1ccc(N=Nc2ccc(N)nc2N)cc1 2.61 µM
CCOC(=O)COc1ccccc1C1Nc2ccccc2C(=O)N1c1cccc(Cl)c1 (stereo not drawn) 5.85 µM
c1ccc(-c2cnc(-c3cccnc3)o2)cc1 13.1 µM
O=S(=O)(Nc1ccc2oc(-c3ccccc3)nc2c1)c1ccccc1 18.5 µM
Cc1ccc(SCc2cc(=O)n3ccsc3n2)c(C)c1 9.27 µM
Cc1c(C(=O)N2C[C@@H](C)O[C@@H](C)C2)oc2c(F)cccc12 13.1 µM
CN(C)CCCNC(=O)c1ccc(/C=N/O)nc1 1.85 µM
O=C(Nc1ccc2oc(-c3ccccc3)nc2c1)c1ccccc1F 1.31 µM
O=C(NC1=NCCS1)c1ccc(C(F)(F)F)cc1 6.56 µM
Cc1ccc(NC(=O)Cc2noc3ccccc23)cc1 7.36 µM
C=CCSc1ncc(C(=O)OCC)c(N)n1 16.5 µM
COc1ccc(-c2csc(N=C(N)N)n2)cc1 8.26 µM
Cc1ccc(-c2nn(-c3ccccc3)cc2CO)cc1 14.7 µM
COc1cccc2oc3cc(C#Cc4ccccn4)ccc3c(=O)c12 2.93 µM
COc1cccc(OCc2cc(C(=O)N3CCN(c4ccccc4OC)CC3)no2)c1 16.5 µM
CCSc1nnc(NC(=O)c2ccccc2)s1 1.31 µM
CN1CCC(Oc2ccc(Sc3ccccc3)cc2)CC1 5.21 µM
COc1ccc(CN(C(=O)c2cc3ccccc3oc2=O)C2CCS(=O)(=O)C2)cc1OC (stereo not drawn) 5.85 µM and 13.1 µM
CC(=O)NCCC(=O)Nc1nc2ccc(Oc3ccccc3)cc2s1 1.65 µM
O=C(Cc1noc2ccccc12)Nc1ccc(Cl)cc1 14.7 µM
O=C(Cc1noc2ccccc12)Nc1ccccn1 14.7 µM
N#C/C(=C\c1c[nH]c2ccccc12)c1nnc2n1CCCCC2 18.5 µM
Cc1cccc(Nc2nc3c(s2)CCCC3)c1 2.07 µM
CC1=C(c2ccc(C)cc2)[N+](=O)C(C)(C)N1[O-] 3.69 µM
COc1ccc(Cl)cc1-c1nc(-c2ccc(NC(=O)c3cccs3)cc2)no1 7.36 µM
O=C(Nc1ccc2c(c1)OCCO2)C1CC1c1ccccc1 (stereo not drawn) 7.36 µM
CCc1ccc2oc(-c3cc(N)cc(C)c3O)nc2c1 2.93 µM
COc1cc(NC(=O)c2ccccc2Cl)ccc1NC(=O)c1cccs1 2.07 µM
CCOc1ccc(Nc2nc(-c3cccnc3)cs2)cc1 0.585 µM
Cc1csc(Nc2ccc(Cl)cc2)n1 10.4 µM
Oc1ccc(-c2csc(Nc3ccccn3)n2)cc1O 2.61 µM
Cc1ccc2c(CSc3nnc4ccccn34)cc(=O)oc2c1C 13.1 µM
CC(O)CNc1ncnc2cc(-c3ccc(F)cc3)sc12 (stereo not drawn) 4.65 µM
COCCN1CCN(C(=O)c2cc(COc3cc(C)ccc3C)on2)CC1 11.7 µM
O=C(CCCOc1ccc(Cl)cc1Cl)Nc1ccccn1 11.7 µM
CC(C)Oc1cccc(C(=O)NC(=S)Nc2cccnc2)c1 13.1 µM
COc1cccc(/C(C)=N/N=C(\C)c2cccc(OC)c2)c1 4.14 µM
Cc1ccc2nc(-c3ccc(NC(=O)CSc4nc(N)cc(=O)[nH]4)cc3)sc2c1 8.26 µM
O=C(CSc1ccccc1)Nc1ccc2c(c1)OCO2 13.1 µM
Cc1nc2c(-c3ccc(F)cc3)cnn2c(N)c1-c1ccc(F)cc1 0.414 µM
Cc1ccc(Nc2nc(-c3ccc(O)c(O)c3)cs2)nc1 8.26 µM
CCOC(=O)c1cn2nc(Oc3ccccc3)ccc2n1 5.85 µM
CCOc1ccc(C2=NNC(c3cccs3)=Nc3ccc(OC)cc32)cc1OCC 18.5 µM
Cc1cccc(NC(=O)c2ccc(OC3CSC3)cc2)c1 2.93 µM
O=C(NC12CC3CC(CC(C3)C1)C2)N1CCN(C(=O)c2ccco2)CC1 16.5 µM
Nc1nc(-c2cc3ccccc3o2)cs1 2.33 µM
COc1ccccc1CCCNC(=O)C1CCC(=O)N(Cc2ccccc2F)C1 (stereo not drawn) 14.7 µM
O=C(Nc1ccc2oc(-c3ccc4ccccc4c3)nc2c1)c1cccs1 1.04 µM
Clc1ccc(-c2cnc(Oc3ccccc3)nc2)cc1 2.07 µM
CC(C)Oc1cccc(C(=O)NC2=NCCS2)c1 3.69 µM
CCc1ccccc1NC(=O)CSc1nc(C)c(C(=O)Nc2ccccc2)c(-c2ccc(Cl)cc2)c1C#N 23.3 µM
CC(C)(C)c1ccc(SCCc2cccnc2)cc1 8.26 µM
Cc1ccc(NC(=O)c2cc3ccccc3oc2=N)cc1 0.0736 µM
O=C(/C=C\Nc1ccc2c(c1)OCO2)c1ccc2c(c1)OCO2 5.85 µM
O=C(O)c1ccc(N/N=C/c2ccc(-c3cccc(Cl)c3)o2)cc1 0.927 µM
O=C(NCc1cccnc1)c1cc(-c2ccccc2)on1 18.5 µM
Cc1nc(-c2ccc3c(c2)CCC(=O)N3)cs1 14.7 µM
Cc1cccc(NC(=S)NNC(=O)c2ccccc2Br)c1 2.07 µM
COc1ccc(OCc2cc(C(=O)N3CCSCC3)no2)c(Cl)c1 4.65 µM
Cc1ccc2oc(=O)c(/C=C(\O)c3cccs3)nc2c1 4.65 µM
CCc1cc(C(=O)Nc2ccc(C)cc2Br)cs1 1.04 µM
COc1ccc(/C=N/NC(=O)c2ccoc2C)cc1O 6.56 µM
Cc1cccc(-c2nsc(SCC(=O)Nc3ccc4c(c3)OCO4)n2)c1 13.1 µM
C/C(=N/NC(=O)c1cccs1)c1cccs1 2.93 µM
CCOc1ccc(NC(=O)Nc2cc(C)ccc2F)cc1 1.85 µM
O=[N+]([O-])c1ccccc1Nc1nc(-c2cccnc2)cs1 18.5 µM
N#Cc1ccc(-c2csc(NC3=NCCCCC3)n2)cc1 6.56 µM
O=C(CSc1nc(-c2ccc(F)cc2)cs1)N1CCOCC1 6.56 µM
C/C(=N\NC(=O)c1cccs1)C(C)(C)C 4.65 µM
N#Cc1ccc(-c2cccnc2)nc1SCC(=O)c1ccccc1 5.85 µM
CCOc1cc(/C=N/O)ccc1OCc1ccccc1F 16.5 µM
N/C(=N\C(=S)Nc1ccccc1)c1ccccc1 0.927 µM
Cc1ccc(Nc2nc(C3CC3)cs2)cc1 1.65 µM
C(=N\Nc1ccccn1)/c1ccc(N2CCOCC2)cc1 1.85 µM
CCCCCC(=O)Nc1ccc2ccccc2c1 4.65 µM
Cc1ccccc1OCCCn1c(=O)sc2ccccc21 6.56 µM
COc1cccc2oc3ccc(C#CC4(N)CCCCC4)cc3c(=O)c12 7.36 µM
Cn1nnc(NC(=O)c2ccc3ccccc3c2)n1 14.7 µM
COc1cccc(/C(C)=N/Nc2ncc(Cl)cc2Cl)c1 16.5 µM
CCc1ccc2nc(N3C(=O)C(O)=C(C(=O)c4ccco4)C3c3cccs3)sc2c1 (stereo not drawn) 6.56 µM
Cc1ccc(-c2nnc(-c3cccnc3)o2)cc1 4.65 µM
C=CCn1c(SCC(N)=O)nc2scc(-c3ccc(C)o3)c2c1=O 5.85 µM
Cc1ccc(NC(=O)c2ncn(-c3ccccc3)n2)cc1Cl 3.29 µM
Cc1cccc(NC(=O)Cc2noc3ccccc23)c1 5.85 µM
O=C(CC1CS(=O)(=O)CC1CC(=O)Nc1ccc2c(c1)OCCO2)Nc1ccc2c(c1)OCCO2 (stereo not drawn) 7.36 µM
CCCCC(=O)Nc1ccc2c(c1)oc1ccccc12 2.33 µM
Cc1c(C(=O)NC2CCOC2)oc2c(F)cccc12 (stereo not drawn) 5.85 µM
COc1ccc(-c2noc(CSc3ccccc3)n2)cc1OC 11.7 µM
O=C(Nc1nc2ccsc2c(=O)s1)c1ccc(F)cc1 0.414 µM
CCc1cccc2c(C(=O)COC(=O)c3ccccc3)c[nH]c12 16.5 µM
C/C(=N\N=C(/N)c1nonc1N)c1ccc2c(c1)OCO2 0.521 µM
O=C(CSc1ccc(-c2ccccc2)nn1)Nc1ccc2c(c1)OCCO2 8.26 µM
CC(=O)c1ccc(NC(=O)c2ncn(-c3ccccc3)n2)cc1 5.85 µM
CCCn1nnc(NC(=O)c2ccc3ccccc3c2)n1 4.14 µM
Cc1ccc2nc(-c3ccc(NC(=O)CCN4C(=O)c5ccccc5C4=O)cc3)sc2c1 0.0927 µM
Cc1cc(C)n2nc(SCC3COc4ccccc4O3)nc2n1 (stereo not drawn) 16.5 µM
N=c1oc2cc(O)ccc2cc1C(=O)Nc1nc2ccccc2s1 1.04 µM
CCC(=O)Nc1cccc(NC(=S)NC(=O)c2cc3ccccc3o2)c1 0.585 µM
N/C(=N\O)c1ccc(N2CCN(c3ncccc3C(F)(F)F)CC2)nc1 4.65 µM
COc1cc(NC(=O)c2ccccc2Cl)ccc1NC(=O)c1ccco1 2.93 µM
Clc1cccc(Cl)c1CSc1nnc2ccccn12 16.5 µM
Cc1cc(N)n2ncc(-c3cccc(Br)c3)c2n1 3.29 µM
O=C1C=C(N2CCCCCC2)C(=O)N1c1ccc(Cl)cc1 5.21 µM

— PubChem BioAssay AID2289 (National Center for Advancing Translational Sciences (NCATS), 2010)
